# Measurements: the supplement of paper PMC8728848
# This is one part of a sample in which the strongest signals are shown more often than they occur.
# B1: Cohesin-marm-DC-ASGPR-CRD (protein)
# chain: LDITSHHHHHHDDLDAVRIKVDTVNAKPGDTVRIPVRFSGIPSKGIANCDFVYSYDPNVLEIIEIEPGDIIVDPNPDKSFDTAVYPDRKIIVFLFAEDSGTGAYAITKDGVFATIVAKVKEGAPNGLSVIKFVEVGGFANNDLVEQKTQFFDGGVNVGDTTEPATPTTPVTTPTTTDDLDAASCPINWVEHQGSCYWFSRSGKTWPEAERYCQLENTHLVVINSREEQNFVQAHLGSAYTWMGLSDPEGVWKWVDGTDYSSGFQNWKPGQPDDWQGHGLGGGEDCAHFHPDGRWNDDVCQRSYHWVCEAGLTQASQDSH
# Experiments:
# Assay in all cases: glycan array binding signal (z-score within array); higher = stronger binding
# Settings in all cases: glycan notation: IUPAC condensed, linker removed
# [1] = target: Fuc(a1-2)Gal(b1-3)GalNAc
# How it was run: (§1)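 Glycan array data were curated from 3228 arrays in the Consortium for Functional Glycomics database and kept only where the protein sequence was available. Glycan names were converted to IUPAC-condensed notation, and columns mapping to the same glycan were averaged. The binding signal is a within-array Z-score, averaged across arrays of the same protein sequence at different concentrations or buffers and across linkers. Negative Z-scores can be read as non-binding.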
# [2] = target: Fuc(a1-2)Gal(b1-3)[Fuc(a1-4)]GlcNAc(b1-3)[Gal(b1-4)GlcNAc(b1-6)]Gal(b1-4)Glc
# How it was run: as §1
# [3] = target: Fuc(a1-2)[Gal(a1-3)]Gal(b1-4)GlcNAc(b1-6)GalNAc
# How it was run: as §1
# [4] = target: Fuc(a1-2)[GalNAc(a1-3)]Gal(b1-3)GalNAc(a1-3)[Fuc(a1-2)]Gal(b1-4)GlcNAc
# How it was run: as §1
# [5] = target: Fuc(a1-2)[GalNAc(a1-3)]Gal(b1-3)GlcNAc
# How it was run: as §1
# [6] = target: Fuc(a1-2)[GalNAc(a1-3)]Gal(b1-3)GlcNAc(b1-6)GalNAc
# How it was run: as §1
# [7] = target: Fuc(a1-2)[GalNAc(a1-3)]Gal(b1-4)GlcNAc(b1-3)Gal(b1-4)GlcNAc
# How it was run: as §1
# [8] = target: Fuc(a1-2)[GalNAc(a1-3)]Gal(b1-4)GlcNAc(b1-3)Gal(b1-4)GlcNAc(b1-3)Gal(b1-4)GlcNAc
# How it was run: as §1
# [9] = target: Fuc(a1-2)[GalNAc(a1-3)]Gal(b1-4)GlcNAc(b1-6)GalNAc
# How it was run: as §1
# [10] = target: Fuc(a1-2)[GalNAc(a1-3)]Gal(b1-4)[Fuc(a1-3)]GlcNAc
# How it was run: as §1
# [11] = target: Gal(a1-3)Gal(b1-3)GlcNAc(b1-6)GalNAc
# How it was run: as §1
# [12] = target: Gal(a1-3)Gal(b1-4)Glc
# How it was run: as §1
# [13] = target: Gal(a1-4)GlcNAc
# How it was run: as §1
# [14] = target: Gal(b1-3)GlcNAc(b1-6)[Gal(b1-3)]GalNAc
# How it was run: as §1
# [15] = target: Gal(b1-4)Glc6S
# How it was run: as §1
# [16] = target: Gal(b1-4)GlcNAc(b1-2)Man
# How it was run: as §1
# [17] = target: Gal(b1-4)GlcNAc(b1-2)[Gal(b1-4)GlcNAc(b1-4)]Man(a1-3)[Gal(b1-4)GlcNAc(b1-2)Man(a1-6)]Man(b1-4)GlcNAc(b1-4)GlcNAc
# How it was run: as §1
# [18] = target: Gal(b1-4)GlcNAc(b1-2)[Gal(b1-4)GlcNAc(b1-4)]Man(a1-3)[GlcNAc(b1-4)][Gal(b1-4)GlcNAc(b1-2)[Gal(b1-4)GlcNAc(b1-6)]Man(a1-6)]Man(b1-4)GlcNAc(b1-4)GlcNAc
# How it was run: as §1
# [19] = target: Gal(b1-4)GlcNAc(b1-3)Gal(b1-4)GlcNAc(b1-3)Gal(b1-4)GlcNAc(b1-2)Man(a1-3)[Gal(b1-4)GlcNAc(b1-3)Gal(b1-4)GlcNAc(b1-3)Gal(b1-4)GlcNAc(b1-2)Man(a1-6)]Man(b1-4)GlcNAc(b1-4)[Fuc(a1-6)]GlcNAc
# How it was run: as §1
# [20] = target: Gal(b1-4)GlcNAc(b1-6)[Gal(b1-4)GlcNAc(b1-3)]GalNAc
# How it was run: as §1
# [21] = target: Gal3S(b1-4)[Fuc(a1-3)]GlcNAc6S
# How it was run: as §1
# [22] = target: Gal3S4S(b1-4)GlcNAc
# How it was run: as §1
# [23] = target: GalNAc3S(b1-4)GlcNAc
# How it was run: as §1
binder,measurement,setting,value
B1,glycan array binding signal (z-score),[1],-0.443
same,glycan array binding signal (z-score),[2],-0.444
same,glycan array binding signal (z-score),[3],-0.449
same,glycan array binding signal (z-score),[4],3.71
same,glycan array binding signal (z-score),[5],2.96
same,glycan array binding signal (z-score),[6],2.04
same,glycan array binding signal (z-score),[7],2.91
same,glycan array binding signal (z-score),[8],2.99
same,glycan array binding signal (z-score),[9],2.6
same,glycan array binding signal (z-score),[10],3.78
same,glycan array binding signal (z-score),[11],2.92
same,glycan array binding signal (z-score),[12],-0.398
same,glycan array binding signal (z-score),[13],-0.402
same,glycan array binding signal (z-score),[14],-0.041
same,glycan array binding signal (z-score),[15],-0.377
same,glycan array binding signal (z-score),[16],3.13
same,glycan array binding signal (z-score),[17],-0.44
same,glycan array binding signal (z-score),[18],-0.305
same,glycan array binding signal (z-score),[19],-0.304
same,glycan array binding signal (z-score),[20],-0.405
same,glycan array binding signal (z-score),[21],-0.069
same,glycan array binding signal (z-score),[22],-0.425
same,glycan array binding signal (z-score),[23],-0.449
